Screening data (PubChem BioAssay)
Shown are actives, neighbours in structure and some others; about 18% of the full set was active somewhere.
DT40 TDP1 CPT = qHTS for Inhibitors of human tyrosyl-DNA phosphodiesterase 1 (TDP1): qHTS in cells in presence of CPT | 420,000 compounds, 12% hits | AID 686979, 2013 | chicken DT40 Tdp1-/-;hTDP1 cells + 20 nM CPT, ATP luminescence, 48 h | Potency, µM (doses to about 46.2 µM), hits mostly inhibitors; note: nearly all actives have a fitted effect of over 55% in size
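Chicken DT40 Tdp1-/- cells complemented with human TDP1, 400 cells/well, exposed to compounds plus 20 nM camptothecin for at least 48 h at 37 C; viability read as ATP content by CellTiter-Glo luminescence.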
CtBP-E1A inh = qHTS Assay for Inhibitors of the CtBP/E1A Interaction | CtBP / adenovirus E1A interaction (AlphaScreen) | AlphaScreen GST-E1A/His-CtBP binding, 1536-well; hits give low values | activity change, % (concentration not given with the values) | 340,000 compounds, 0.49% hits; in the data active = activity change below about -65%; inconclusive = mostly about -30% to -63%
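GST-E1A and His-tagged CtBP (125 nM each as 5X stock) were preincubated with pin-transferred compound for 2 h at 37 °C in the dark, then glutathione donor and nickel acceptor beads were added for 1 h before AlphaScreen reading.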
TDP1 block = qHTS Assay for Inhibitors of Tyrosyl-DNA Phosphodiesterase (TDP1). 350,000 compounds, 0.28% hits. recombinant TDP1, AlphaScreen DNA substrate cleavage. Potency, µM (titrated, usually from 130 µM), actives largely listed as inhibitors. Tyrosyl-DNA phosphodiesterase 1 (Homo sapiens), Q9NUW8; note: nearly all actives have a fitted effect of over 40% in size
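Enzyme-compound mixtures sat 15 min at room temperature, followed by a 5 min reaction with 15 nM final substrate and 10 min with AlphaScreen beads. Recombinant human Tdp1 was used at 1 nM final.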
IL-1B inflam inh = qHTS for Inhibitors of Inflammasome Signaling: IL-1-beta AlphaLISA Primary Screen. THP-1 LPS/ATP IL-1B secretion, AlphaLISA, 16 h; hits give low values. 360,000 compounds, 4.7% hits. activity change, % at 57.5 µM; in the data active = activity change below about -50%; inconclusive = mostly about -30% to -49%
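THP-1 cells pretreated 1 hr with compounds (up to 57.5 uM final), then stimulated with LPS (250 ng/mL final) plus ATP (1.25 mM final); secreted IL-1B measured by AlphaLISA after 16 hr, decreased signal indicating inhibition.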
Six1-Eya2 blk = qHTS Assay for Inhibitors of the Six1/Eya2 Interaction; AlphaScreen GST-Six1/His-Eya2 binding, biochemical; hits give low values; activity change, % (concentration not given with the values); 360,000 compounds, 0.56% hits; Homeobox protein SIX1 (Homo sapiens) + Protein phosphatase EYA2 (Homo sapiens), …; in the data active = activity change below about -65%; inconclusive = mostly about -30% to -63%
Target sequence (O00167 whole entry, looked up): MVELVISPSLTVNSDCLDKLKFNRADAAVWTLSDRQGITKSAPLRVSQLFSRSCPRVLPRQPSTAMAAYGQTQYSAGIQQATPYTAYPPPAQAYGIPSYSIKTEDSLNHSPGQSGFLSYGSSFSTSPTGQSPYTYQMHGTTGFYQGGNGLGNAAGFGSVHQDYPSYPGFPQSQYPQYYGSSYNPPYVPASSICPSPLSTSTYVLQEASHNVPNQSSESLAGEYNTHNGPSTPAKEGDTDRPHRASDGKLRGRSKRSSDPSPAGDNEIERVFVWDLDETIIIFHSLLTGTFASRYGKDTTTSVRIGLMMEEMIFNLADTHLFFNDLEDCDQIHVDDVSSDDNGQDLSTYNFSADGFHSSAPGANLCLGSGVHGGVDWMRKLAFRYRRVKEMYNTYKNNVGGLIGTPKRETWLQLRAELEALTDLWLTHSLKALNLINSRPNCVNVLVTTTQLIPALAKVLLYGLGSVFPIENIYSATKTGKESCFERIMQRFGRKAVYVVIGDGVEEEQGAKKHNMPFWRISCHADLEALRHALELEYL
Target sequence (Q15475 whole entry, looked up): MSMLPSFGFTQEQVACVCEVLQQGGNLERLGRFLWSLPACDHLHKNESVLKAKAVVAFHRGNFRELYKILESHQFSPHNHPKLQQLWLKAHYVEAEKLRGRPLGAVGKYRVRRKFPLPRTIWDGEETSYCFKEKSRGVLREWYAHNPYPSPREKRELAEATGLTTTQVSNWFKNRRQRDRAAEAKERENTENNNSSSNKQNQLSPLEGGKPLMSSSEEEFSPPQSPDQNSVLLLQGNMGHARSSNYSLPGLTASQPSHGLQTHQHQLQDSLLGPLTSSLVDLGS
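Six1/Eya2 binding was read as AlphaScreen signal after compounds were pinned into GST-Six1 plus His-tagged Eya2 (5X stock 250/500 nM) in pH 8.0 Tris/NaCl/TCEP buffer, beads added, then incubated 1 h, 37 C, dark.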
DT40 TDP1 no CPT = qHTS for Inhibitors of human tyrosyl-DNA phosphodiesterase 1 (TDP1): qHTS in cells in absence of CPT. 420,000 compounds, 15% hits. Potency, µM (titrated, usually from 46.2 µM), actives largely listed as inhibitors. AID 686978, 2013. DT40 Tdp1-/- hTDP1 cells, no CPT, ATP luminescence, 48 h; note: nearly all actives have a fitted effect of over 55% in size
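Seeded 400 DT40-hTDP1 cells/well (vehicle DMSO, no 20 nM CPT); pinned compounds; ≥48 hr at 37 °C; CellTiter-Glo luminescence as viability measure.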
A number is an active result; i = inactive; ? = inconclusive; nt = no result shown; [ ] = dose if it differs, or a comment. Unless noted, calls come from the whole dose curve; as a rule, active = well fitted curve in the direction sought with a large enough effect; inconclusive = small, poorly fitted or top-dose-only effect, or another doubt; inactive = no such curve, though single readings can be large; an effect the other way counts as inactive or inconclusive.

SMILES | DT40 TDP1 CPT | CtBP-E1A inh | TDP1 block | IL-1B inflam inh | Six1-Eya2 blk | DT40 TDP1 no CPT
O=C(CCC(=O)Nc1ccc(Cl)cc1Cl)N/N=C/c1ccc([N+](=O)[O-])o1 | 2.59µM | i | i | -77.1 | i | 2.91µM
COc1cccc(CN2CCN(Cc3cc(OC)c(OC)cc3[N+](=O)[O-])CC2)c1 | ? | i | i | i | i | 16µM
N=c1c(C(=O)NC2CCCCC2)cc2c(=O)n3ccccc3nc2n1CC1CCCO1 (centres undefined) | i | i | nt | i | i | ?
Cc1ccc(C)c(Nc2nn3c(=O)c4cc5c(cc4nc3s2)OCO5)c1 | 16µM | nt | i | nt | nt | 18µM
O=C1CC[C@H](O)CCN1[C@H](CSc1ccccc1)Cc1ccccc1 | ? | i | nt | i | i | ?
O=C(C(=O)N1CCN(c2ccccc2)CC1)c1ccncc1 | i | i | nt | i | i | i
CCN(C(=O)Cn1c(=O)oc2cc(S(=O)(=O)N3CCCC3)ccc21)c1cccc(C)c1 | ? | nt | i | nt | nt | ?
CCc1nc(C)c(C(=O)N2CCCC(C(=O)Nc3cccc(-c4cccc(C)c4)c3)C2)o1 (centres undefined) | 13µM | i | i | -82 | i | 10µM
Cc1ccccc1C(=O)N1CCC(C(=O)N2CCN(c3ncccn3)CC2)CC1 | i | i | i | i | i | i
Cc1ccccc1-n1c(SCC(=O)N2CCN(c3ccccc3)CC2)nnc1-c1ccncc1 | 16µM | i | nt | i | i | 21µM
Cc1occc1C(=O)N/N=C/c1c(O)ccc2ccccc12 | 0.65µM | i | nt | i | i | 1µM
O=C(c1[nH]c(C(F)(F)F)nc1-c1ccccc1)N1CCc2c([nH]c3ccccc23)C1 | 5.8µM | ? | nt | i | ? | 5.8µM
CCOC(=O)c1ccc(NC(=O)CC2Nc3cccc4cccc(c34)NC2=O)cc1 (centres undefined) | 2.59µM | nt | i | nt | nt | 2.59µM
Cc1ccc(CONC(=O)c2ccc(C)cc2)cc1 | i | i | i | i | i | i
COc1ccc(C(C)(O)c2nc(-c3ccncc3)cs2)cc1 (centres undefined) | 5.8µM | i | nt | i | i | 5.8µM
COc1ccc(C(=O)Nc2ccc(-c3nnc4n3CCCCC4)cc2)cc1OC | 13µM | nt | i | nt | nt | 13µM
Cc1ccc(C(=O)N2CCC(N3CCN(Cc4ccc(F)cc4)C(=O)C3=O)CC2)cc1 | i | nt | i | nt | nt | i
COc1ccc(-c2ccc3c(n2)sc2c(=O)[nH]c(=O)[nH]c23)cc1OC | nt | nt | i | nt | nt | nt
Cc1nn(-c2ccccc2)c2c1C(c1ccco1)C(C#N)=C(N)O2 (centres undefined) | i | i | i | i | i | ?
COc1ccc(CN2C(=O)c3cccc4cccc(c34)C2=O)cc1 | i | i | i | i | i | i
COc1ccc(-c2noc(N3CCC(C(=O)Nc4cccc(OC)c4)CC3)n2)cc1 | 18.4µM | i | nt | i | i | ?
CC(C)(CSc1ccccn1)NS(=O)(=O)c1ccc(Cl)cc1 | i | i | i | i | i | i
C=CCNc1nc(N)c([N+](=O)[O-])c(Nc2ccccc2OC)n1 | ? | i | nt | i | i | i
CC1(C)CC2(C)OC2C2(C1)N=NC(=Nc1ccccc1)O2 (centres undefined) | 4.1µM | i | nt | -99 | i | 4.1µM
O=Cc1ccc2noc(-c3ccc(Cl)cc3)c2c1 | ? | i | i | i | i | 16µM
SMILES | DT40 TDP1 CPT | CtBP-E1A inh | TDP1 block | IL-1B inflam inh | Six1-Eya2 blk | DT40 TDP1 no CPT
CN(C)CCNC(=O)c1ccc(Sc2ccc(Br)cc2)c([N+](=O)[O-])c1 | 16.4µM | i | i | -70.3 | i | 23.1µM
O=C(O)CC(CC(=O)O)(C(=O)O)c1ccccc1 | i | i | nt | i | i | i
CCOc1ccc2[nH]c3c(=O)n(CCc4ccc(OC)cc4)cnc3c2c1 | i | i | i | i | i | i
Cc1sc2ncnc(OCC(=O)Nc3ccc4c(c3)OCCO4)c2c1C | i | i | i | i | i | i
Cc1cccc(Nc2ncccc2C(=O)O)c1C | i | i | i | i | i | i
Nc1ncnc(Nc2ccc(Cl)cc2)n1 | i | nt | nt | nt | nt | i
COCCn1c(N2CCN(c3ccc(OC)cc3)CC2)nc2c1c(=O)[nH]c(=O)n2C | ? | i | i | i | i | i
CC(C)(C)c1ccc(C(=O)N(Cc2ccc(F)cc2)Cc2ccco2)cc1 | ? | nt | i | nt | nt | ?
CC[C@]12c3[nH]c4ccc(Cl)cc4c3CCN1C(=O)[C@@H](CC(=O)NCCC1=CCCCC1)C[C@@H]2C(=O)N1CCN(C(=O)C2CC2)CC1 | ? | i | i | i | i | 25.9µM
Cc1ccc(C(=O)Nc2ccccc2C(=O)N2CCCCC2C)cc1 (centres undefined) | i | i | i | i | i | i
Cc1ccc(N2CC(C)Cn3c2nc2c3c(=O)[nH]c(=O)n2C)cc1C (centres undefined) | i | i | nt | i | i | ?
COc1ccccc1C(=O)N1CCN(C(=O)c2oc3c(C)c(C)ccc3c2C)CC1 | ? | i | nt | i | i | 16µM
O=C(CCS(=O)(=O)Cc1ccccc1F)N1CCc2ccccc2C1 | 23µM | i | i | i | i | 16µM
Cc1ccc(-c2ccc(CN3C(C)C(=O)N(Cc4cn(CC5CCCCC5)nn4)CCS3(=O)=O)cc2)cc1 (centres undefined) | 16.4µM | i | nt | ? | i | 16.4µM
COc1cccc(CN(C)CC(=O)Nc2cc3oc4ccccc4c3cc2OC)c1 | 23µM | i | i | i | i | 21µM
CN(C)CCNC(=O)c1cccc(-c2cccc3nncn23)c1 | i | i | nt | i | i | i
CC(=O)N1CCN(S(=O)(=O)c2cccc(C(=O)OCN3C(=O)c4ccccc4C3=O)c2)CC1 | i | i | nt | i | i | i
COc1ccc(CCN(C)C(=O)Cc2ccc(-c3ccccc3)cc2)cc1OC | 18.4µM | i | i | -54.8 | i | 16.4µM
O=C(Nc1ccc(Br)c(C(F)(F)F)c1)c1ccccc1 | 20.6µM | i | i | i | i | 23.1µM
CCN(CC)CCN(C(=O)C1=COCCO1)c1nc2cc(C)cc(C)c2s1 | ? | i | i | i | i | ?
COC(=O)c1ccccc1 | nt | nt | i | nt | nt | nt
Cc1ccc(NC(=O)CNC(=O)CC23CC4CC(CC(C4)C2)C3)c(O)c1 | i | i | i[0.505 µM] | -52 | i | i
O=C(NNc1ccc(F)cc1F)C1CCC1 | i | i | nt | nt | i | i
COc1ccc(N2CCOCC2)c(NC(=O)c2cccc3ccccc23)c1 | ? | nt | nt | i | i | ?
